# Beta apoptosis – inhibitors of cytokine-induced beta cell apoptosis, primary screen, luminescence; INS-1E cytokine-induced death, ATP luminescence, 48 h; percent of positive-control rescue, neutral wells zero; protection from apoptosis, % (no concentration beside the values); hit rate 0.8% among 300,000; AID 435005, 2010;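 active = Every replicate reaches about 75%, or at least half do and their mean reaches it too, limit read from the data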;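 also: higher means more ATP so stronger rescue from cytokine killing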
# Calb FLC – C. albicans growth inhibition with fluconazole, primary screen, CaCi-2 strain, Alamar Blue fluorescence; growth inhibition, % (test concentration not listed); C. albicans CaCi-2 (fluconazole-resistant clinical isolate) + fluconazole, 48 h; hit rate 0.57% among 300,000;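 active = growth inhibition above about 58% in most replicates, limit read from the data, passing the limit was not always enough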;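 also: all wells also contain fluconazole at 8 µg/ml as a sub-toxic cotreatment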
# CSC inhib – cancer stem cell viability inhibitors, primary screen, luminescence; cancer stem cell-like cells viability; inhibition, % at 7.5 µM; hit rate 1.1% among 300,000; AID 2717, 2010; in the data active = inhibition above about 75%; tested in HMLE shEcad cells
# Mdm2 MdmX PPI – inhibitors of human Mdm2-MdmX association, primary screen, cell-based, luminescence, split luciferase, SaOS-2, uHTS. Protein Mdm4 (Homo sapiens) + E3 ubiquitin-protein ligase Mdm2 (Homo sapiens), …. SaOS-2 split-luciferase Mdm2/MdmX complementation. inhibition, % at 8 µM. hit rate 3% among 330,000;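 active = inhibition of at least 50% at 8 µM in the primary screen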
# PP1 counter – PP1-alpha phosphatase inhibitors, primary screen, counter-screen for PP5 inhibitor project, biochemical, fluorescence, OMFP substrate, single point; Serine/threonine-protein phosphatase PP1-alpha catalytic subunit (Homo sapiens), P62136; purified PP1alpha; inhibition, % at 6.7 µM; hit rate 0.9% among 320,000; AID 2235, 2010;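 active = inhibition above the mean inhibition of all tested compounds plus 3 SD, computed separately for each screening campaign, cut at about 15% in these data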
# PP5 primary – PP5 phosphatase inhibitors, primary screen, biochemical, fluorescence. Serine/threonine-protein phosphatase 5 (Homo sapiens), P53041. hit rate 0.18% among 320,000. inhibition, % at 6.7 µM. AID 1987, 2009. purified PP5c, OMFP substrate fluorescence;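 active = inhibition above the campaign's mean inhibition across all tested compounds plus 3 SD, cut at about 9.5% in these data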
# Target sequence (P53041 whole entry, looked up): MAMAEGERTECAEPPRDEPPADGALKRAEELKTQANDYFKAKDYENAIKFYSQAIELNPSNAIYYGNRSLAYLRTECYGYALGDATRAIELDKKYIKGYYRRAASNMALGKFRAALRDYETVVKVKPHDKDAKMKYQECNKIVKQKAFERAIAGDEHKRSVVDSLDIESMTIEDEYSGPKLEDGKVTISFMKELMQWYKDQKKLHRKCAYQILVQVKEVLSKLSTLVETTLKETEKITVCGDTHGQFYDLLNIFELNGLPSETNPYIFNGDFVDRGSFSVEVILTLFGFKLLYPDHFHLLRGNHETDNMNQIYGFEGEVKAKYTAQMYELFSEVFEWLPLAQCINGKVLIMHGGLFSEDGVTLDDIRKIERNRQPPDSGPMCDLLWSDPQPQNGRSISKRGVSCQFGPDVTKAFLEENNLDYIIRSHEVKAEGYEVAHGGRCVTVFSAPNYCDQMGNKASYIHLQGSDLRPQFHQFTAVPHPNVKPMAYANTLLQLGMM
# PP5 inh confirm – PP5 phosphatase inhibitors, confirmation, biochemical, fluorescence, human; shares compounds with PP5 primary; Purified PP5, fluorogenic phosphatase substrate; inhibition, % at 6.7 µM; hit rate 22% among 460; in the data active = inhibition above about 9.5%
# PP1 inh counter – PP1 phosphatase inhibitors, counter-screen for PP5 inhibitor project, biochemical, fluorescence, triplicate; hit rate 4% among 460; PP1 enzyme, fluorescent phosphatase substrate; inhibition, % at 6.7 µM; shares compounds with PP5 primary; in the data active = inhibition above about 16%
# Numbers stand for hits; i = inactive; nt = not tested or not shown. Only some compounds are listed: those with a hit (about 4.9% of all), similar ones and a draw of the others.
SMILES,Beta apoptosis,Calb FLC,CSC inhib,Mdm2 MdmX PPI,PP1 counter,PP5 primary,PP5 inh confirm,PP1 inh counter
Cc1ccc(OCCCCn2cnc3ccccc32)cc1,i,i,i,i,i,i,nt,nt
O=C1c2ccccc2C(=O)C12OC2c1cccc2ccccc12 (configuration not stated),i,i,i,i,i,10,35,17
CCOc1ccc(NC(=O)N2CCC(C(N)=O)(N3CCCCC3)CC2)cc1,nt,i,i,i,i,11,i,i
O=C1N/C(=N\S(=O)(=O)Cc2ccccc2)S/C1=C/c1cccc([N+](=O)[O-])c1,i,i,i,i,i,11,i,i
COCCOC(=O)c1c(C)oc2ccc(OC(=O)c3cccs3)cc12,i,i,i,i,i,10,i,i
COc1ccc(/C=N/Nc2snc(SC)c2C#N)cc1OC,i,i,i,i,i,i,nt,nt
COc1ccc(-c2cc(C(=O)N3CCOCC3)c3ccccc3n2)cc1OC,i,i,i,i,i,i,nt,nt
CCc1cccc(C)c1NC(=O)CSc1nnc(CCCOc2ccc(Cl)cc2Cl)n1C,i,i,i,i,i,i,nt,nt
Cc1ccnc(NC(=O)COC(=O)c2ccc(F)cc2F)n1,i,i,i,i,i,15,i,i
O=S(=O)(c1ccc(OC(F)(F)F)cc1)N1CCC(O)(c2cccc(C(F)(F)F)c2)CC1,i,i,i,i,i,11,i,i
N#C/C(=C\c1ccc([N+](=O)[O-])cc1)c1nc(C2CC2)cs1,i,i,i,i,i,i,nt,nt
Cc1ccc(S(=O)(=O)N(C)C)cc1NC(=O)C(C)N(C)Cc1sccc1C (configuration not stated),i,i,i,i,i,i,nt,nt
COC(=O)c1sc2cc(C(F)(F)F)cnc2c1-c1cccnc1,i,i,i,i,i,12,i,i
CCNC(=S)NNC(=O)C(c1ccccc1)c1ccccc1,i,i,i,i,i,i,nt,nt
Cc1ccc(C(=O)OCC(=O)N(C)C2CCS(=O)(=O)C2)cc1S(=O)(=O)N1CCCCC1 (configuration not stated),i,i,i,i,i,i,nt,nt
Cc1c(NC(=O)C(C)Sc2nc(N)cc(=O)[nH]2)c(=O)n(-c2ccccc2)n1C (configuration not stated),i,nt,i,i,i,i,nt,nt
CCNc1nc(Nc2ccc(C)c(Cl)c2)c2cnn(C)c2n1,i,i,i,i,i,10.4,i,i
COc1ccc(C(=O)Nc2ccc(S(=O)(=O)NC(C)=O)cc2)cc1,i,i,i,i,i,11.8,i,i
O=C(Nc1cccc2ncccc12)c1ccc(-c2ccc(Br)cc2)o1,i,i,i,i,i,13,i,i
CN(c1ccc(C(=O)NCCCn2ccnc2)cc1)S(C)(=O)=O,i,i,i,i,i,i,nt,nt
CCc1ccc(NC(=O)CCn2c(=O)c3cccn3c3ccccc32)cc1,i,i,i,i,i,i,nt,nt
Cc1ccc(S(C)(=O)=O)cc1C(=O)Nc1cccc(S(=O)(=O)N2CCCCCC2)c1,i,nt,i,i,i,i,nt,nt
Oc1ccc(/C=N\Nc2cc(N3CCOCC3)nc(N3CCOCC3)n2)c(O)c1,i,i,i,i,i,14.3,35.8,i
Cc1cc(NC(=O)CSc2nc3cc(C)c(C)cc3cc2C)no1,i,i,i,i,i,i,nt,nt
Nc1ccccc1C(=O)N1CCc2ccccc21,i,i,i,i,i,10,i,i
SMILES,Beta apoptosis,Calb FLC,CSC inhib,Mdm2 MdmX PPI,PP1 counter,PP5 primary,PP5 inh confirm,PP1 inh counter
Nc1nnc(SCc2ccc(F)cc2Cl)s1,i,i,i,i,i,13,i,i
CCOc1ccc(C2c3cc(OC)c(OC)cc3CC(=O)N2c2ccc(OC)cc2)cc1 (configuration not stated),i,i,i,i,i,9.7,i,i
O=c1c2c3c(sc2nc(NCCO)n1-c1ccccc1)CCCC3,nt,i,i,i,i,i,nt,nt
COC(=O)CCC(=O)OC1(C)C(=O)C2=CN(C3CC3)C(c3ccc(OC)cc3)=CC2=C(Br)C1=O (configuration not stated),i,i,i,i,i,11,37,i
COc1cccc(/C=N/Nc2ccc(S(=O)(=O)O)cc2)c1O,i,i,i,i,i,i,nt,nt
COc1ccc2cc(CCOC3CCCCO3)ncc2c1 (configuration not stated),i,nt,i,i,i,i,nt,nt
Cc1ccc2[nH]c3c(N4CCOCC4)ncnc3c2c1,i,i,i,i,i,i,nt,nt
CCSc1nnc(NC(=O)CSc2nc3c(c(=O)n2-c2ccccc2)SCC3)s1,i,i,i,i,i,12,i,i
COc1ccc(Nc2sc(C(=O)Nc3cccc(Cl)c3)c(N)c2C(=O)Nc2ccccc2OC)cc1,i,i,i,nt,i,12,i,i
CCC(=O)Nc1cccc(-n2nnnc2SCC(=O)c2ccc(C)c(C)c2)c1,i,i,i,i,i,13.1,i,i
CC(C)C[C@H](NC(=O)c1nc[nH]c1C(=O)NCC(=O)OC(C)(C)C)C(=O)OCc1ccccc1,i,i,i,i,i,12,i,i
O=C(O)CCC(=O)c1c[nH]c2ccccc12,i,i,i,i,i,12,i,i
Cc1nc2c(ncn2-c2ccccc2)c(=O)n1NC(=O)CN1CCCCC1,nt,i,nt,i,i,13,i,i
O=C(Nc1cc(C(F)(F)F)cc(C(F)(F)F)c1)c1ccc(Cn2cc(C(F)(F)F)ccc2=O)cc1,i,i,i,i,i,11,11,i
O=C(O)C(c1ccccc1)N1C(=O)/C(=C\c2ccc(-c3ccc(Br)cc3)o2)SC1=S (configuration not stated),nt,i,nt,i,nt,nt,nt,nt
Cc1ccc(NC(=O)C[n+]2ccn(C3=C([O-])c4ccccc4C3=O)c2)cc1,i,i,i,i,i,i,nt,nt
Clc1ccc(OCCn2ccnc2)cc1Cl,i,i,i,i,i,10.0,i,i
CCN1CCN(c2ncnc3c2cnn3-c2ccc(Cl)cc2)CC1,i,i,i,i,i,i,nt,nt
Cc1ccc(S(=O)(=O)N2CCN(C(=O)C(Cc3ccccc3)NC(=O)c3ccccc3)CC2)cc1 (configuration not stated),i,nt,nt,i,i,i,nt,nt

# Bioassay records (PubChem BioAssay)
